# Measurements as given in PubChem BioAssay (EPA / NIEHS).
# Inconclusive results are not listed. Activity calls are given as the source filed them. How the source made its calls: active means hit-call score of the fitted dose curve at least 0.9, where 1 is the maximum; inconclusive means response in the unintended direction; inactive means score below 0.9.
# Legend:
# [1] = biological target: human Androgen Receptor (AR), AR (gene 367) (UniProt P10275); assay: NVS_NR_hAR: NovaScreen (NVS) Nuclear Receptor Binding Assay for human Androgen Receptor (AR) (AID 2283332)
# Chain of human Androgen Receptor (AR), AR (gene 367) (P10275 whole entry, looked up): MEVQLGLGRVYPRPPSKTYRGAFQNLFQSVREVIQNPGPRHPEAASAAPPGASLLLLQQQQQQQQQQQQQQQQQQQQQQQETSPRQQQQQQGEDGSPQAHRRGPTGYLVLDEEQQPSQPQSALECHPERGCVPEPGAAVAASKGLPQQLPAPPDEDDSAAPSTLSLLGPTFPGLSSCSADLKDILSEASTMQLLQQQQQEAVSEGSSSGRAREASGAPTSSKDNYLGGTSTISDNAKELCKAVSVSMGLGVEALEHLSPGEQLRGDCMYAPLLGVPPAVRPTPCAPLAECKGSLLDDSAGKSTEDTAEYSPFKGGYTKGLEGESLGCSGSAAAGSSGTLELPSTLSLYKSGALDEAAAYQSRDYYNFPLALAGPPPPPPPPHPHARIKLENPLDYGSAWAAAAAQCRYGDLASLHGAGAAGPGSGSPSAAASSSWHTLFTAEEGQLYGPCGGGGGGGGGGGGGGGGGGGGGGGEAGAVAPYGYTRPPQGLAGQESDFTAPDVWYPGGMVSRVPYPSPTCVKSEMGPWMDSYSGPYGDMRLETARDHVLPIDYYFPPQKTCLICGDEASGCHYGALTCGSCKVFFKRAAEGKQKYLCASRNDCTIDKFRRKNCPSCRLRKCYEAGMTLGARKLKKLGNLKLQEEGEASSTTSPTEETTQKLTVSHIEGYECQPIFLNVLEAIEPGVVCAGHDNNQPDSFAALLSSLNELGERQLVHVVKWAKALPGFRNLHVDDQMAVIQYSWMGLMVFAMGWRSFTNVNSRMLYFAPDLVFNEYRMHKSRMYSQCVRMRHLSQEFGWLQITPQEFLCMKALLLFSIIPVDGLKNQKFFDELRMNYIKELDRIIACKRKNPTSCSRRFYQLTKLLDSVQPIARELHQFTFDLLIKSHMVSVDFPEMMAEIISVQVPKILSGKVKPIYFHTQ
# Outline: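 Radioligand competitive binding, scintillation read-out, in cell-free extract from LnCAP, measured 20 h after dosing. Screened first in duplicate at 25 uM, then concentration series for actives; activity fitted against DMSO.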
# [2] = biological target: Voltage-gated inwardly rectifying potassium channel KCNH2 (Homo sapiens) (UniProt Q12809); assay: NVS_IC_hKhERGCh: NovaScreen (NVS) Ion Channel Assay for human Potassium Channel ERG (KhERGCh) (AID 2283333)
# Chain of Voltage-gated inwardly rectifying potassium channel KCNH2 (Homo sapiens) (Q12809 whole entry, looked up): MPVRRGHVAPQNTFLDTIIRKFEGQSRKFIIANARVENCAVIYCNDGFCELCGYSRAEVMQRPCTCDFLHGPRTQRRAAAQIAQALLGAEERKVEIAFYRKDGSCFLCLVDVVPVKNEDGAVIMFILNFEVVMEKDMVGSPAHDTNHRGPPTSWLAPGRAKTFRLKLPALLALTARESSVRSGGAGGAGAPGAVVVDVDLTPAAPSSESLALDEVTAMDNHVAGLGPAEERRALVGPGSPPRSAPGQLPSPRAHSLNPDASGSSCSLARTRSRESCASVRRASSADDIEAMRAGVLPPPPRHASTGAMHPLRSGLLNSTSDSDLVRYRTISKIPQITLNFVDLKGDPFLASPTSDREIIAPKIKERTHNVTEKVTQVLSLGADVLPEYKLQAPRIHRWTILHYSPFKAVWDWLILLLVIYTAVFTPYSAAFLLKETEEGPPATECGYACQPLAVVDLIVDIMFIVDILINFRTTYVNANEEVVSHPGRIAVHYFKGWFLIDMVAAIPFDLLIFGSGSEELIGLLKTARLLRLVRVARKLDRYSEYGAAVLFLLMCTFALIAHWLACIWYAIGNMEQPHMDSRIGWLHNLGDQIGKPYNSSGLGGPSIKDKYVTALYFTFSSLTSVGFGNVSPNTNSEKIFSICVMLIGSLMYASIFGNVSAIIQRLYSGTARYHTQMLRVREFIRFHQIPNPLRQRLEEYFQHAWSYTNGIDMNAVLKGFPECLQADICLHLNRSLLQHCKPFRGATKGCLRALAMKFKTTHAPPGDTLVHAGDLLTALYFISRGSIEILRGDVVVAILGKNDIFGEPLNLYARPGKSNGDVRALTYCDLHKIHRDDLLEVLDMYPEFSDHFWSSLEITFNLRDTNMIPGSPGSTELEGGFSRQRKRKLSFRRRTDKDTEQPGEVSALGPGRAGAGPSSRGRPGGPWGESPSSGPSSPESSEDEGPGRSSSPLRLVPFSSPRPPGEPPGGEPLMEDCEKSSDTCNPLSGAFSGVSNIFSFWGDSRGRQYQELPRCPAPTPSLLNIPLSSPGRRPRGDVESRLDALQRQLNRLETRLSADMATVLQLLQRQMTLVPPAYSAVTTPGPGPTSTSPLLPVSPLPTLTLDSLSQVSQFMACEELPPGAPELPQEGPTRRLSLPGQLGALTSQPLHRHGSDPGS
# Protocol: NVS_IC_hKhERGCh is a biochemical, single-readout assay that uses extracted gene-proteins from CHO in a cell-free assay. Measurements were taken 0.75 hour after chemical dosing in a 48-well plate.NVS_IC_hKhERGCh is one of one assay component(s) measured or calculated from the NVS_IC_hKhERGCh assay. It is designed to make measurements of radioligand binding, a form of binding reporter, as detected with scintillation counting signals by Filter-based radiodetection technology.Data from the assay component NVS_IC_hKhERGCh was analyzed into 1 assay endpoint. This assay endpoint, NVS_IC_hKhERGCh, was analyzed in the positive analysis fitting direction relative to DMSO as the negative control and baseline of activity. […] Furthermore, this assay endpoint can be referred to as a primary readout, because the performed assay has only produced 1 assay endpoint. […]
# Binding assays used specific radioligands (tritiated, iodinated) with non-radioactive competitive displacement ligands in agonist or antagonist protocols (as indicated) and various reference compounds and inhibitors to titrate specific binding to receptors and transporters. Most enzyme assays (CYPs, kinases, phosphatases, proteases, HDACs) used recombinant protein and specific substrates (fluorescence mostly, some colorimetric and radioactive) and inhibitors, followed by a biochemical separation of substrate and product. […]
# [3] = biological target: Small conductance calcium-activated potassium channel protein 1 (Rattus norvegicus) (UniProt P70606); assay: NVS_IC_rKCaCh: NovaScreen (NVS) Ion Channel Assay for rat Potassium Channel, Ca2+ Act., VI (KCaCh) (AID 2283336)
# Chain of Small conductance calcium-activated potassium channel protein 1 (Rattus norvegicus) (P70606 whole entry, looked up): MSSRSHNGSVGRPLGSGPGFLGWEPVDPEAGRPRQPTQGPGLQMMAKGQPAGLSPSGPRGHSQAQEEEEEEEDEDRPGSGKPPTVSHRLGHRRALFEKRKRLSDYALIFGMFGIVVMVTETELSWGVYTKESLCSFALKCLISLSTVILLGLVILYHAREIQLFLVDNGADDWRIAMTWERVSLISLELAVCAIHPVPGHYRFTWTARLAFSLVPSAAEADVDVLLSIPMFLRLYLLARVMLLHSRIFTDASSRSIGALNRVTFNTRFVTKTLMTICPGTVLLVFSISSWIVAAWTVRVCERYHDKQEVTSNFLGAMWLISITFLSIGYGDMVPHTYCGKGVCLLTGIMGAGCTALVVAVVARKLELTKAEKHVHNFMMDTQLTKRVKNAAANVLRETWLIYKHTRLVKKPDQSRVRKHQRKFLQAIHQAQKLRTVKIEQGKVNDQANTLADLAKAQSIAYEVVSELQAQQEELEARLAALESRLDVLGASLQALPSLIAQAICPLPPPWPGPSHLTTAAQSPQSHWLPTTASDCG
# Outline: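 Filter-based scintillation counting of radioligand bound to rat forebrain membrane preparations, measured 1 h after compound addition. Primary screen used 25 uM in duplicate, with concentration-response follow-up; signal decrease relative to DMSO marks activity.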
# [4] = biological target: rat Glutamate, MK-801 Agonist Site (GluNMDA_MK801), Grin1 (gene 24408) (UniProt P35439); assay: NVS_LGIC_rGluNMDA_MK801_Agonist: NovaScreen (NVS) Ligand-Gated Ion Channel Assay for rat Glutamate, MK-801 Agonist Site (GluNMDA_MK801) (AID 2283340)
# Outline: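 Rat forebrain membrane preparation; MK-801-site radioligand binding read by filtration and scintillation after 1.5 h. Single-point 25 uM duplicate screen, followed by singleton concentration series to 50 uM max; DMSO baseline.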
# [5] = biological target: rat Glycine Receptor, Strychnine-sensitive (GlyRStrySens), Glra1 (gene 25674) (UniProt P07727); assay: NVS_LGIC_rGlyRStrySens: NovaScreen (NVS) Ligand-Gated Ion Channel Assay for rat Glycine Receptor, Strychnine-sensitive (GlyRStrySens) (AID 2283341)
# Chain of rat Glycine Receptor, Strychnine-sensitive (GlyRStrySens), Glra1 (gene 25674) (P07727 whole entry, looked up): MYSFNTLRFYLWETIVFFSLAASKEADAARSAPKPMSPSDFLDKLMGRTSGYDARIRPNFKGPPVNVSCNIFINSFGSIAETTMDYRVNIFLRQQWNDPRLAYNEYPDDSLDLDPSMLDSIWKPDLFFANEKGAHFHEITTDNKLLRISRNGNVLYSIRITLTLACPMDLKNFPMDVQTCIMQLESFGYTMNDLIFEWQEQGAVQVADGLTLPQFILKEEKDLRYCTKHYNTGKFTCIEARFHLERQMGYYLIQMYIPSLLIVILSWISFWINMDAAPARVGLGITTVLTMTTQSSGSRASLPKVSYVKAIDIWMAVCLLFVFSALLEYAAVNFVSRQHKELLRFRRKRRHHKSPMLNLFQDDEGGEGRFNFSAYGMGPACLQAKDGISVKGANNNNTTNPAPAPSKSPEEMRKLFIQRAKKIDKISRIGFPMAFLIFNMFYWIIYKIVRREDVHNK
# Outline: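 Radioligand displacement on rat spinal cord membranes, 1 hr, filter scintillation read-out. Single-concentration duplicate screen at 25 uM; chemicals meeting threshold (e.g., 30% inhibition) rerun in concentration-response up to 50 uM. Loss of binding fitted versus DMSO.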
smiles,measurement,setting,value
CCCCCCCCCCC,outcome,[1],inactive
CN1CCN(Cc2cc(-c3ccc4[nH]c(=O)oc4c3)co2)[C@@H](c2ccc(F)cc2)C1,outcome,[2],inactive
CC=Cc1ccc(O)c(OC)c1,outcome,[3],inactive
CCCCN(CCCC)CCCC,outcome,[3],inactive
CC(C)c1ccc(C(=O)N=C(N)N)cc1S(C)(=O)=O,outcome,[4],inactive
CCCCC(CC)COC(=O)CC(C(=O)OCC(CC)CCCC)S(=O)(=O)O (configuration not stated),outcome,[4],inactive
Cc1ccc(C)c(O)c1C,outcome,[5],inactive
